Source: PubChem BioAssay
TbPYK inhibitor = blocks Trypanosoma brucei pyruvate kinase; AID 624173; hit rate 0.12% among 410,000; TbPYK enzyme, Kinase-Glo Plus ATP luminescence, 45 min; Q57TT1; Potency, µM (top dose mostly 76.8 µM), most hits filed as inhibitors; further: nearly all actives have a fitted effect of over 50% in size
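Luminescence from Kinase-Glo Plus, added after a 45-minute room-temperature reaction, served as the end-point read-out. The enzyme and substrate were preincubated with compound before ADP (130 uM final) initiated turnover. Concentration-effect curves came from normalized qHTS data.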
Shiga toxin inh = blocks Shiga toxin action in Vero cells. Vero cells, Shiga toxin protein synthesis inhibition reporter. inhibition, % at 38.7 µM. hit rate 9.2% among 290,000. AID 2315; in the data active means inhibition mostly above about 28%, no sharp cut-off; inactive means mostly below about 43%
CHX counter = counter-screen for Shiga toxin inhibitors: cycloheximide protein synthesis inhibition | cell reporter, cycloheximide protein synthesis inhibition counterscreen | max response, % | hit rate 12% among 300,000 | AID 2314; in the data active means max response mostly above about 13%, no sharp cut-off; inactive means mostly below about 14%; further: read at 38.3 µM for the half of the compounds with a filed dose
FBPA Giardia inh = blocks Giardia fructose-bisphosphate aldolase activity. A8B2U2. purified Giardia FBPA. Potency, µM (doses to about 59.6 µM), hits mostly inhibitors. hit rate 0.71% among 290,000; further: nearly all actives have a fitted effect of over 55% in size
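40 nM FBPA preincubated 10 min at RT with compound (up to 57.5 uM final), then substrate plus GAPDH/TPI/NAD/arsenate coupling and diaphorase/resazurin added. Fluorescence read after 20 min at RT, 525/598 nm.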
LmPK inh = inhibitors of Leishmania mexicana pyruvate kinase; Potency, µM (doses to about 57.5 µM), most hits filed as inhibitors; hit rate 0.37% among 290,000; purified LmPK, Kinase-Glo ATP luminescence, 1 h
Target sequence (Q27686 whole entry, looked up): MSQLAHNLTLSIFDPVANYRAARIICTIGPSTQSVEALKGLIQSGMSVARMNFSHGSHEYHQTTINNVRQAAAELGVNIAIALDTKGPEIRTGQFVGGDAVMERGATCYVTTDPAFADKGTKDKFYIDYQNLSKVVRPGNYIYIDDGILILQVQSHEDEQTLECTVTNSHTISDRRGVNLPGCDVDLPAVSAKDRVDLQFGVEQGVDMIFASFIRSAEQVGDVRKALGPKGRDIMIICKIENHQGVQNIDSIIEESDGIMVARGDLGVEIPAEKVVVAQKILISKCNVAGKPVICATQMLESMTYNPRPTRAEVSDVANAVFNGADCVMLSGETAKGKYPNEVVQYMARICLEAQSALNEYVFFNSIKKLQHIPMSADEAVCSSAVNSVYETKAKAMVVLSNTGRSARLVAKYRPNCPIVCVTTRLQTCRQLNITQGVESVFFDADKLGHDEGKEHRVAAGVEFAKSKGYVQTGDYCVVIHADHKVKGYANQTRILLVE
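In 50 mM imidazole pH 7.2 with 7 mM MgCl2, LmPK (0.1 nM) turned over PEP (0.5 mM) and ADP (0.1 mM) for 1 h at room temperature. Luciferase read-out of ATP.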
Sm TGR inh = S. mansoni TGR enzyme inhibition. Potency, µM (top dose mostly 114 µM), most hits filed as inhibitors. hit rate 3% among 360,000. purified TGR, DTNB reduction, TNB absorbance 405 nm; further: nearly all actives have a fitted effect of over 60% in size
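Kinetic colorimetric format: TGR-catalysed, NADPH-driven DTNB reduction monitored via TNB absorbance. Enzyme dispensed at 20 nM; compound exposure 15 min at room temperature before reaction start.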
A number is an active result; i = inactive; ? = inconclusive; nt = not tested or not shown. This excerpt belongs to a sample that is enriched for hits. Unless noted, the call rests on the fitted dose curve; in most records, active means well fitted curve in the direction sought with a large enough effect; inconclusive means small, poorly fitted or top-dose-only effect, or another doubt; inactive means no such curve, though single readings can be large; an effect the other way counts as inactive or inconclusive.

SMILES	TbPYK inhibitor	Shiga toxin inh	CHX counter	FBPA Giardia inh	LmPK inh	Sm TGR inh
CC(C)Oc1ccc(CNC(=O)c2ccc(CS(=O)c3cccc(Cl)c3)o2)cc1 (stereo not drawn)	i	nt	nt	nt	nt	?
COc1ccc(OCC(=O)Nc2nnc3n2CCS3)cc1	i	nt	nt	nt	nt	i
COc1ccc(CCNC(=O)c2ccccc2)cc1	i	117.3	28.2	i	i	i
c1ccc(-c2nnc(CSc3ccc4c(c3)OCCO4)o2)cc1	i	29	19	i	i	i
O=[N+]([O-])c1cccc(/C=N/N2CCN(c3ccccn3)CC2)c1	i	i	15	i	i	i
COc1ccccc1CC(=O)NC1CCCCCC1	i	i	i	i	i	i
COc1ccc(CCC(=O)Nc2ccc(S(=O)(=O)Nc3nccc(C)n3)cc2)cc1	i	i	i	i	i	i
Oc1c(C2=NCCNC(C(F)(F)F)=C2)ccc2ccccc12	i	69.6	38.4	?	i	nt
Nc1ncnc(Nc2cccc(F)c2)n1	i	i	i	i	i	i
O=S(=O)(c1ccc(Cl)cc1)N1CCN(C(=S)NCC2CCCO2)CC1 (stereo not drawn)	i	i	i	i	i	i
Cc1ccc(C)c(N2CCN(C(=O)CCc3c(C)nn(-c4ccc(N5CCCC5)nn4)c3C)CC2)c1	i	nt	nt	nt	nt	i
CC(C)c1ccc(/C=C/C(=O)NCc2ccc(S(N)(=O)=O)cc2)cc1	i	i	i	i	i	i
CCOc1ccc(N(C(=O)c2cc3ccccc3oc2=O)C2C=CS(=O)(=O)C2)cc1 (stereo not drawn)	i	77.9	27.8	i	i	i
CCC(=O)c1ccc(OCC(O)Cn2nnc3ccccc32)cc1 (stereo not drawn)	i	65	45	i	i	i
Cc1cc(-c2ccncc2)n2ncc(-c3ccccc3)c2n1	i	nt	nt	nt	nt	nt
O=C(CSc1nc2scc(-c3ccco3)c2c(=O)n1-c1ccccc1)NCC1CCCO1 (stereo not drawn)	nt	i	i	i	i	3.2µM
O=C(/C=C/c1cn(CC(O)CN2CCCCCC2)c2ccccc12)c1ccc(Br)cc1 (stereo not drawn)	i	nt	nt	nt	nt	i
CN(Cc1ccccc1)c1nc2c(S(=O)(=O)c3cccc(Cl)c3)nnn2c2ccsc12	i	nt	nt	nt	nt	i
CCn1nc(C)c(/C=N/NC(=O)c2c[nH]c3ccccc23)c1C	i	40	50	i	i	i
COc1ccccc1/C=N/NC(=Nc1ccc(C)cc1)c1nc2ccccc2s1	nt	184	53	i	i	i
CCOC(=O)c1oc2ccc(CNC3CCCCC3)c(Cl)c2c1C	i	i	i	i	i	i
O=[N+]([O-])c1ccc(COn2nnc3ccccc32)cc1	i	i	14	i	i	i
CCn1c(C(=O)Nc2ccccc2C(=O)OC)cc2sc(Cl)cc21	i	nt	nt	nt	nt	i
Cc1c(-c2nc(-c3ccc4c(c3)[nH]c(=O)n4C)no2)cccc1[N+](=O)[O-]	i	nt	nt	nt	nt	i
O=C1NN(c2ccccc2)C(=O)C1=Cc1ccccc1O	i	nt	nt	nt	nt	nt
SMILES	TbPYK inhibitor	Shiga toxin inh	CHX counter	FBPA Giardia inh	LmPK inh	Sm TGR inh
CCN(CC)c1ncnc2c1cnn2-c1cc(Cl)ccc1C	i	nt	nt	nt	nt	i
Cc1ccc(-c2cc(C(=O)N3CCC(C)CC3)c3ccccc3n2)cc1	i	i	17	nt	i	i
Cc1ccc(Cn2ncn(-c3ccccc3)c2=O)cc1	i	i	19	i	i	nt
CCCCNC(=S)NNC(=O)c1csc(C)c1	i	i	i	i	i	i
O=C(c1c2c(nc3ccccc13)C(=O)N(C1CCCCC1)C2)N1CCN(c2ccc(F)cc2)CC1	i	nt	nt	nt	nt	i
CN1CCN(Cn2cc(/C=C/C(=O)c3ccccc3)c3ccccc32)CC1	i	61	33	i	i	i
CC1(C)CC(=O)C2=C(C1)OC1=C(C(=O)CC(C)(C)C1)C2c1ccc(O)c([N+](=O)[O-])c1	i	i	i	i	i	i
COC1=C(OC)C(=O)C(CC=C(C)CCC=C(C)CCC=C(C)CCC=C(C)CCC=C(C)CCC=C(C)CCC=C(C)CCC=C(C)CCC=C(C)CCC=C(C)C)=C(C)C1=O	i	nt	nt	nt	nt	nt
Cc1ccc(-c2nnc(-c3cccc(NC(=O)c4cccs4)c3)o2)cc1	i	39	i	i	i	i
Cc1cc(/C=N/n2cnnc2)c(C)n1-c1ccc(OCc2ccc(F)cc2)cc1	i	i	19.6	i	i	i
O=C(NC1CC1)C1=C[C@@H](c2ccccc2)C[C@@H](OCc2ccc(CO)cc2)O1	i	i	i	i	i	i
O=S(=O)(Nc1ccn(-c2ccccc2)n1)c1ccc(Br)cc1	i	i	16	i	i	i
Cc1csc(NC(=O)/C=C/c2ccc(C)o2)n1	i	73	31	i	i	20µM
Cc1cccc(OCC(=O)N2CCC(c3nc4ccccc4o3)CC2)c1C	i	nt	nt	nt	nt	i
O=C1CCCN1CC(=O)N1CCCC(N2CCN(c3cccc(Cl)c3)CC2)C1 (stereo not drawn)	i	43.7	29.9	nt	i	i
O=C(CCc1nnc(CCCc2ccccc2)o1)NCC(F)(F)F	i	39	36	i	i	i
COc1cc(OC)c(NC(=O)CSc2nccn2C)cc1Cl	i	nt	nt	nt	nt	i
Cc1ncoc1C(=O)Nc1ccccc1-c1ccccc1	i	i	i	i	i	1µM
O=C(NCc1cccnc1)Nc1ccc2c(c1)OCO2	i	128	27	i	i	i
O=C(N/N=C/c1c(O)n(-c2ccccc2Cl)c(=O)c2ccccc12)c1cccnc1	i	i	i	i	i	i
Cc1ccccc1NC(=O)c1nc(S(C)(=O)=O)ncc1Cl	i	48	42	i	i	?
COc1ccccc1C(=O)Nc1ccc(-c2nc3ccccc3s2)c(C)c1	i	nt	nt	nt	nt	i
CC1(C)CC(=O)c2cc(N=C/C(C(=O)c3ccccc3)=C(\O)c3ccccc3)c(=O)oc2C1	i	185	43	i	i	nt
Cc1ccc(CN(Cc2cccn2-c2nnc(N3CCCC3=O)s2)C(=O)Nc2ccccc2Cl)cc1	i	nt	nt	nt	nt	i
CCn1ncc([C@@H]2C[C@H]3CN(Cc4cccc(Cl)c4)C(=O)[C@]34CCCN24)c1C	i	i	i	i	i	i
O=C(/C(=C(\[O-])c1ccccc1)[n+]1ccc2ccccc2c1)c1ccc(Cl)cc1	i	68.2	i	i	i	i
COc1ccc(/C=C2\CCC(C3CCCC3)C2=O)cc1 (stereo not drawn)	i	93	51	i	i	i
Cc1ccc(OCC(=O)Nc2ccccc2F)cc1	i	nt	nt	nt	nt	nt
